This is a sample that favours compounds with a hit; in the whole collection about 19% have one here.
KB-V1 cytotox = KB-V1 MDR subline cytotoxicity | KB-V1 MDR cells viability, CellTiter-Glo, 72 h | Potency, µM (highest dose often 46.1 µM), hits mostly cytotoxic | 400,000 tested, 3.4% active | AID 1347076; note: nearly all actives have a fitted effect of over 60% in size
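Cytotoxicity toward P-gp-expressing KB-V1 cells was determined as loss of CellTiter-Glo luminescence after 72 h at 37 degrees C. Compounds were tested in quantitative HTS format across a concentration range, with curves fitted to normalized data.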
DT40 TDP1 no CPT = qHTS for Inhibitors of human tyrosyl-DNA phosphodiesterase 1 (TDP1): qHTS in cells in absence of CPT | 420,000 tested, 15% active | DT40 Tdp1-/- hTDP1 cells, no CPT, ATP luminescence, 48 h | Potency, µM (doses to about 46.2 µM), without a hit: at the top dose activity change, negative = growth inhibition, most hits filed as inhibitors | AID 686978, 2013; note: nearly all actives have a fitted effect of over 55% in size
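Stably hTDP1-transfected Tdp1-null chicken DT40 cells were treated with library compounds minus camptothecin and grown for at least 48 hr at 37 °C, after which cellular ATP was quantified by luminescence.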
HT1080-NT tox = kills 2HG-producing HT-1080-NT fibrosarcoma cells | HT-1080-NT fibrosarcoma viability, CellTiter-Glo ATP luminescence, 48 h | 360,000 tested, 1.6% active | Potency, µM (top dose mostly 46.1 µM), for inactives: top-dose activity, negative = less viability, hits mostly cytotoxic | AID 686970;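 note: NT is the 2HG producing partner of a matched IDH1 knockdown line; 0% = DMSO-treated cells and -100% = media-only wells without cells; nearly all actives have a fitted effect of over 55% in size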
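Toxicity toward the 2HG-producing NT line was scored as %Activity, normalised to DMSO and no-cell wells, from CellTiter-Glo luminescence after 48 hours' treatment.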
KB-3-1 cytotox = kills parental KB-3-1 adenocarcinoma cells | Potency, µM (highest dose often 46.1 µM), hits mostly cytotoxic | AID 1347075 | KB-3-1 viability, CellTiter-Glo ATP luminescence, 72 h | 400,000 tested, 1.4% active; note: nearly all actives have a fitted effect of over 60% in size
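Cytotoxicity in the drug-sensitive parental line KB-3-1 was scored as loss of CellTiter-Glo luminescence following 72 h incubation with compound. Values come from curve fitting of normalized concentration-response data.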
DT40 TDP1 CPT = DT40-hTDP1 cell growth loss with CPT; AID 686979; 420,000 tested, 12% active; Potency, µM (titrated, usually from 46.2 µM), without a hit: at the highest dose activity change, negative = growth inhibition, usual class: inhibitors; chicken DT40 Tdp1-/-;hTDP1 cells + 20 nM CPT, ATP luminescence, 48 h; note: nearly all actives have a fitted effect of over 55% in size
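Cell growth measured by CellTiter-Glo luminescence after a minimum 48 h, 37 C compound exposure with 20 nM CPT in Tdp1-knockout DT40 cells stably expressing hTDP1, seeded 400/well; qHTS titration format.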
HT1080 IDH1KD tx = kills HT-1080 cells with IDH1 knockdown; 360,000 tested, 2% active; HT-1080 IDH1 knockdown viability, ATP luminescence, 48 h; Potency, µM (series often up to 46.1 µM), for the others: at the top dose activity, negative = toxicity, usual class: cytotoxic;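 note: 0% = DMSO wells and -100% = cell-free medium wells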
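HT-1080-IDH1KD cells (IDH1 knocked down), 750/well in RPMI with 5% FBS, treated with compound 48 h at 37 degrees C. Viability by CellTiter-Glo luminescence, normalised to DMSO and no-cell wells; concentration-response curves classed.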
* hit, by the source's call. Calls come from the whole dose curve; as a rule, active = well fitted curve in the direction sought with a large enough effect; inconclusive = small, poorly fitted or top-dose-only effect, or another doubt; inactive = no such curve, though single readings can be large; an effect the other way counts as inactive or inconclusive. Unless noted, % is set by controls: 0 for no effect and ±100 for the full control effect; potency is the fitted concentration of half-maximal effect.

For O=C(COC(=O)Cc1ccccc1)NCc1ccc2c(c1)OCO2 the results were KB-V1 cytotox inconclusive, DT40 TDP1 no CPT -13%, HT1080-NT tox 5%, KB-3-1 cytotox inactive, DT40 TDP1 CPT 4% and HT1080 IDH1KD tx 22%.
Cc1nn(C)c(C)c1/C=N/N=C1\CCC2C3CCc4cc(O)ccc4C3CCC12C (configuration not stated) was read as KB-V1 cytotox inactive, DT40 TDP1 no CPT 12µM*, HT1080-NT tox -2%, KB-3-1 cytotox inactive, DT40 TDP1 CPT inconclusive and HT1080 IDH1KD tx -3%.
`COc1ccc(-c2noc(-c3ccccc3C(=O)N3CCOCC3)n2)cc1` gave KB-V1 cytotox 9.2µM*, DT40 TDP1 no CPT inconclusive, HT1080-NT tox 2%, KB-3-1 cytotox inactive, DT40 TDP1 CPT inconclusive and HT1080 IDH1KD tx 3%.
For Cc1ccc(N2C(=O)[C@@H]3C(C(=O)C(c4ccccc4)c4ccccc4)=NN[C@@H]3C2=O)cc1 the results were KB-V1 cytotox inactive, DT40 TDP1 no CPT -24%, HT1080-NT tox 6%, KB-3-1 cytotox inactive, DT40 TDP1 CPT -23% and HT1080 IDH1KD tx 8%.
Screening CCc1cc(-c2n[nH]c(=S)n2-c2ccccc2C)cs1 returned KB-V1 cytotox 18µM*, DT40 TDP1 no CPT -29%, HT1080-NT tox 11µM*, KB-3-1 cytotox inactive, DT40 TDP1 CPT -25% and HT1080 IDH1KD tx inconclusive.
Cn1c(COc2ccc(Cl)cc2)nnc1SCc1ncc(-c2ccccc2)o1 was read as KB-V1 cytotox inactive, DT40 TDP1 no CPT 16µM*, HT1080-NT tox -1%, KB-3-1 cytotox inactive, DT40 TDP1 CPT inconclusive and HT1080 IDH1KD tx -20%.
`CCn1cc(C(=O)N2CCN(c3ccc(F)cc3)CC2)c(=O)c2cc(S(=O)(=O)N3CCOCC3)ccc21` gave KB-V1 cytotox inactive, DT40 TDP1 no CPT 2%, KB-3-1 cytotox inactive and DT40 TDP1 CPT -3%.
`COc1ccc(CCNC(=O)c2cc(-c3ccccc3)nc3ccccc23)cc1OC` gave KB-V1 cytotox 23µM* and KB-3-1 cytotox inactive.
O=C1N(c2ccccc2)C(c2ccc(Cl)cc2)N2CCCN12 (configuration not stated) was read as KB-V1 cytotox inconclusive, DT40 TDP1 no CPT -22%, HT1080-NT tox 5%, KB-3-1 cytotox inactive, DT40 TDP1 CPT 2% and HT1080 IDH1KD tx 0%.
COc1cccc(C2c3c(-c4ccccc4O)n[nH]c3C(=O)N2Cc2ccco2)c1 (configuration not stated) was read as KB-V1 cytotox inactive, DT40 TDP1 no CPT inconclusive, HT1080-NT tox -6%, KB-3-1 cytotox inactive, DT40 TDP1 CPT inconclusive and HT1080 IDH1KD tx -13%.
C(=C\c1ccccn1)/c1ccccc1 was read as KB-V1 cytotox inactive, DT40 TDP1 no CPT -7%, KB-3-1 cytotox inconclusive and DT40 TDP1 CPT -6%.
Screening O=C(Nc1cccc(S(=O)(=O)N2CCOCC2)c1)c1cc(S(=O)(=O)N2CCOCC2)c(Cl)cc1Cl returned KB-V1 cytotox inactive, DT40 TDP1 no CPT inconclusive, HT1080-NT tox -20%, KB-3-1 cytotox inconclusive, DT40 TDP1 CPT 15µM* and HT1080 IDH1KD tx -6%.
`CC(=O)c1cccc(NC(=O)CSc2nc(=O)n(Cc3ccccn3)c3c2CCC3)c1` gave KB-V1 cytotox inactive, DT40 TDP1 no CPT inconclusive, HT1080-NT tox -12%, KB-3-1 cytotox inactive, DT40 TDP1 CPT -29% and HT1080 IDH1KD tx -14%.
`CCOc1ccc(CNC(=O)c2cccc(NC(=O)N3CCSc4ncccc43)c2)cc1` gave KB-V1 cytotox inactive, DT40 TDP1 no CPT 23µM*, KB-3-1 cytotox inactive and DT40 TDP1 CPT inconclusive.
Screening CC(=O)c1cccc(Nc2nc(-c3sc(N)nc3C)cs2)c1 returned KB-V1 cytotox inactive, DT40 TDP1 no CPT 16µM*, HT1080-NT tox -3%, KB-3-1 cytotox inactive, DT40 TDP1 CPT 12µM* and HT1080 IDH1KD tx -2%.
Cc1cccc(Nc2nc(-c3sc(C)nc3C)cs2)c1 was read as KB-V1 cytotox inconclusive, DT40 TDP1 no CPT 16µM*, HT1080-NT tox 26µM*, KB-3-1 cytotox inconclusive, DT40 TDP1 CPT inconclusive and HT1080 IDH1KD tx inconclusive.
For Cc1cc(NC(=O)C2(C)CCN2C(C)C)c2ccccc2n1 (configuration not stated) the results were KB-V1 cytotox inactive, DT40 TDP1 no CPT 21µM*, HT1080-NT tox 0%, KB-3-1 cytotox inactive, DT40 TDP1 CPT inconclusive and HT1080 IDH1KD tx 0%.
Screening Cc1nc2c(c(C)nn2C(C)(C)C)c(C)c1CCC(=O)Nc1ccc(F)cc1 returned KB-V1 cytotox inconclusive, DT40 TDP1 no CPT -23%, KB-3-1 cytotox inactive and DT40 TDP1 CPT inconclusive.
Screening O=c1cnn(-c2ccc(Cl)cc2Cl)c(-c2ccccc2)c1 returned KB-V1 cytotox inactive, DT40 TDP1 no CPT 23µM*, HT1080-NT tox -12%, KB-3-1 cytotox inactive, DT40 TDP1 CPT inconclusive and HT1080 IDH1KD tx -21%.
Screening O=[N+]([O-])c1cc(-c2nc(-c3ccccc3)no2)ccc1NC1CCCC1 returned KB-V1 cytotox inactive, DT40 TDP1 no CPT -14%, KB-3-1 cytotox inactive and DT40 TDP1 CPT -24%.
For CCC(C(=O)Nc1ccccc1F)n1nc(C)c2c(C)n(-c3ccccc3)nc2c1=O (configuration not stated) the results were KB-V1 cytotox inactive, DT40 TDP1 no CPT inconclusive, HT1080-NT tox -9%, KB-3-1 cytotox inactive, DT40 TDP1 CPT inconclusive and HT1080 IDH1KD tx -14%.
Screening Cc1ccc2[nH]c(CSc3nnc(NC(=O)COc4ccccc4Cl)s3)cc(=O)c2c1 returned KB-V1 cytotox inactive, DT40 TDP1 no CPT inconclusive, KB-3-1 cytotox inactive and DT40 TDP1 CPT inconclusive.
Screening CCCCN(CCCNC(=O)c1ccc(Sc2ccc(Cl)cc2)c(NC(C)=O)c1)c1ccccc1 returned DT40 TDP1 no CPT -102% and DT40 TDP1 CPT inconclusive.
`O=C(Nc1nc2cc3c(cc2s1)OCCO3)c1ccc([N+](=O)[O-])o1` gave KB-V1 cytotox inconclusive, DT40 TDP1 no CPT 10µM*, HT1080-NT tox inconclusive, KB-3-1 cytotox 3.3µM*, DT40 TDP1 CPT 8.2µM* and HT1080 IDH1KD tx inconclusive.
